Screening results from PubChem.
FLuc counter = qHTS profiling assay for firefly luciferase inhibitor/activator using purifed enzyme and Km concentrations of substrates (counterscreen for miR-21 project); Luciferin 4-monooxygenase (Photinus pyralis), P08659; 360,000 tested, 6.9% active; purified FLuc, Km substrates, luminescence inhibition; Potency, µM (top dose mostly 57.5 µM), without a hit: at the highest dose activity change, negative = inhibition, usual class: inhibitors;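 further: plate controls were vehicle for no effect and reference inhibitor for full effect; nearly all actives have a fitted effect of over 55% in size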
Target sequence (P08659 whole entry, looked up): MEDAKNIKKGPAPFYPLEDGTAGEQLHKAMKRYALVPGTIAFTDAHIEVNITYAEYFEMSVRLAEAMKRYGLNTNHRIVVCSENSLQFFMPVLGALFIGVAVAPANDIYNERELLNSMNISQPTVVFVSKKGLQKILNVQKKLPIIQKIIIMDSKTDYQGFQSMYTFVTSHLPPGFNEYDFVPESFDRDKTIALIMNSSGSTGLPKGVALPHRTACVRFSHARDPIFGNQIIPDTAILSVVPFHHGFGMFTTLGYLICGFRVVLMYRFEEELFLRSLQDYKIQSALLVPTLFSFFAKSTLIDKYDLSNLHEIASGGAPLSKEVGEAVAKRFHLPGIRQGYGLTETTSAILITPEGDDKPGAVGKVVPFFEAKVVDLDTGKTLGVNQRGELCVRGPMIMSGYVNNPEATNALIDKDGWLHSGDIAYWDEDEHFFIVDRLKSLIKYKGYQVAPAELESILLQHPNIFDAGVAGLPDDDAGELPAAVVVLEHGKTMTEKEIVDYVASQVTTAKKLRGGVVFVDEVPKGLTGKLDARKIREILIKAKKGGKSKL
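Biochemical qHTS of compounds, final roughly 60 µM downward over six points, against 10 nM purified firefly luciferase using Km concentrations of substrates (10 uM D-luciferin, 10 uM ATP) in Tris acetate pH 7.5 buffer; luminescence output.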
Luc counter = Counterscreen for Luciferase (Kinase-Glo TM) Inhibition | Potency, µM (titrated, usually from 38.3 µM), for the others: at the highest dose activity change, negative = inhibition, actives largely listed as inhibitors | Luciferin 4-monooxygenase (Photuris pensylvanica), Q27757 | AID 1379, 2008 | 200,000 tested, 0.28% active | Kinase-Glo luciferase, ATP luminescence, 8 min; further: on the % scale 0 is the no-effect control and ±100 the full control effect; nearly all actives have a fitted effect of over 60% in size
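Light output from Kinase-Glo luciferase with luciferin and 10 uM ATP in 50 mM imidazole pH 7.2, KCl, MgCl2, Tween 20, BSA; compound pin-delivered, 8-min ambient incubation, then luminescence read.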
ELG1 genotoxic = qHTS screen for small molecules that induce genotoxicity in human embryonic kidney (HEK293T) cells expressing luciferase-tagged ELG1; 330,000 tested, 1.3% active; HEK293T ELG1-luciferase reporter, luminescence, 16 h; Potency, µM (top dose mostly 46 µM), inactives show top-dose activity change, positive = activation, hits mostly activators; further: % of control where 0% means no effect; nearly all actives have a fitted effect of over 60% in size
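ELG1-luciferase HEK293T cells, 2,000/well; compound pinned in; 16 hr, 37 °C, 5% CO2; ONE-Glo, 30 min RT; luminescence on CCD imager.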
NPC1 promoter act = qHTS Assay for NPC1 Promoter Activators. Huh7 NPC1 promoter luciferase reporter, 24 h. Potency, µM (series often up to 9.22 µM), without a hit: top-dose activation, actives largely listed as activators. 320,000 tested, 2.4% active; further: % of control where 0% means no effect; nearly all actives have a fitted effect of over 60% in size
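Luciferase expression driven by the NPC1 promoter was measured in stably transfected Huh7 cells after a 24 h compound incubation, using a luciferase reagent and a luminescence read.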
SMN2 splice up = qHTS Assay for Enhancers of SMN2 Splice Variant Expression | HEK293 SMN2-luciferase splicing reporter, luminescence, 30-36 h | Potency, µM (doses to about 46.1 µM), for inactives: at the top dose activity change, positive = activation, most hits filed as activators | 210,000 tested, 2.8% active; further: % of control where 0% means no effect; nearly all actives have a fitted effect of over 55% in size
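HEK293 cells carry an SMN2 minigene-luciferase reporter in which exon 7 inclusion puts luciferase in frame. Cells were seeded at 2000 cells/well, attached for 10-12 hours, then exposed to compounds for 30-36 hours at 37C before ONE-Glo luminescence.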
Rab9 promoter act = qHTS Assay for Rab9 Promoter Activators; Potency, µM (series often up to 9.22 µM), without a hit: top-dose activation, negative = inhibition, most hits filed as activators; 320,000 tested, 2.8% active; Huh7 Rab9 promoter-luciferase reporter, luminescence, 24 h; AID 485297, 2010; further: % of control where 0% means no effect; nearly all actives have a fitted effect of over 60% in size
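Quantitative HTS format; Huh7 Rab9-luciferase reporter cells (1500/well) receive compound 2 h post-plating, incubate 24 h at 37 °C, then get luciferase reagent for 10 min before luminescence reading.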
* hit, by the source's call; ? = inconclusive; / = not tested or not shown; [ ] = remark or other dose. Rows were chosen to be rich in hits. Some 7.4% of all compounds tested hit in one or more screens of this group. The call rests on the fitted dose curve; in most records, active means well fitted curve in the direction sought with a large enough effect; inconclusive means small, poorly fitted or top-dose-only effect, or another doubt; inactive means no such curve, though single readings can be large; an effect the other way counts as inactive or inconclusive. Potency means the concentration at half of the fitted maximal effect.

SMILES | FLuc counter | Luc counter | ELG1 genotoxic | NPC1 promoter act | SMN2 splice up | Rab9 promoter act
CC(=O)c1cccc(NC(=O)N2CCCc3ccccc32)c1 | ? | 0% | 6% | 9% | 0% | 12%
C=CCn1c(C)csc1=Nc1ccc(C(C)=O)cc1 | 19µM* | 2% | ? | ? | -17% | ?
COCn1c(-c2cccc(Br)c2)nc2ccccc21 | 17µM* | / | ? | 2% | / | 22%
O=C(O)/C=C/C(=O)NNC(=O)c1ccc(Cl)cc1Cl | -18% | -2% | -6% | -3% | / | 14%
Cc1cccc(C(=O)N(Cc2ccco2)Cc2ccccc2F)c1 | -17% | / | / | / | -25% | /
COc1cc2c(cc1OC)[C@H](C)N(CC1C(=O)O[C@@H]3C[C@@]4(C)CCC[C@H](C)[C@@]45OC5[C@H]13)CC2 (stereo not given in full) | / | 2% | / | / | 2% | /
S=C(Nc1ccccc1)N1N=CCC1c1ccccc1 (stereo not given) | 17µM* | -5% | ? | 22% | -8% | 30%
O=c1c2cccnc2n(Cc2ccc(Cl)cc2)c(=O)n1Cc1ccc(F)cc1 | 6% | / | / | / | 2% | /
CCOC(=O)Cc1csc(NC(=O)c2ccc(Br)s2)n1 | 24µM* | -6% | -9% | 1% | -6% | 12%
CNC(=S)Nc1cccc(-c2cnc3ccccc3n2)c1 | 17µM* | / | ? | ? | / | ?
COc1ccccc1C(=O)Nc1cc2c(cc1N1CCCCC1)n(C)c(=O)n2C | -13% | / | / | / | 0% | /
CC(=O)Nc1ccc(/C=N/NC(N)=S)cc1 | / | 3%[39.9 µM] | / | / | / | /
O=C(O)c1ccc(Cl)c(S(=O)(=O)Nc2ccccc2)c1 | / | -2% | / | / | / | /
Cc1ccc(C(=O)Nc2cccc(C(=O)O)c2)cc1 | 0.15µM* | -18% | ? | ? | 1µM* | ?
COc1ccc(Nc2nc3c(S(=O)(=O)c4ccc(Br)cc4)nnn3c3ccsc23)c(OC)c1 | 1% | / | / | / | / | /
COc1cccc(/C=N\NC(=O)c2ccc(Cn3cc(Br)c([N+](=O)[O-])n3)o2)c1O | 11µM* | -12% | 12% | -33% | / | -51%
Cc1ccccc1CN1C(=O)C(O)(CC(=O)c2cccc(Br)c2)c2ccccc21 (stereo not given) | 2% | / | / | / | -6% | /
COc1ccc(C(=O)/C=C/c2ccc3c(c2)OCCO3)cc1 | 1.7µM* | / | 19% | 5% | / | ?
CCC(=O)c1ccc(/C=C/c2nc3ccccc3n2C)o1 | 3.4µM* | -25% | -3% | 0.5µM* | 3.2µM* | 0.32µM*
Cc1ccc(NC(=O)CCn2nc(-c3ccccc3)c3ccccc3c2=O)c(C)c1 | -8% | / | / | / | 4% | /
CC(=O)NC(=S)Nc1ccc2oc(-c3cc(F)c(F)cc3Cl)nc2c1 | -19% | 0% | 4.6µM* | ? | 5µM* | 0.5µM*
CCc1ccc(CNC(=O)C(=O)NCC2CCCO2)cc1 (stereo not given) | -1% | 1% | 3% | -1% | / | -7%
N#Cc1c(NC(=O)c2cnn3cccnc23)sc2c1CCCC2 | ? | -7% | ? | ? | 19% | ?
CC(C)(C)c1ccc(-c2noc(CCC(N)=O)n2)cc1 | 6µM* | 0% | -11% | -26% | -43% | -32%
Cc1ccc(C(=O)Nc2cccc(C(=O)NC3CCCC3)c2)cc1 | 12µM* | / | -7% | ? | / | ?
SMILES | FLuc counter | Luc counter | ELG1 genotoxic | NPC1 promoter act | SMN2 splice up | Rab9 promoter act
Cc1onc(-c2ccccc2)c1C(=O)NC(=S)NNC(=O)c1cc(-c2ccc(F)cc2)n[nH]1 | 15µM* | / | -9% | 1% | / | -2%
CCc1ccc(NC(=O)C(=O)NNC(=O)c2cccc(OC)c2)cc1 | ? | / | 0% | -1% | / | 3%
CCc1cc(-c2n[nH]c(C)c2-c2ccc3c(c2)OCCO3)c(O)cc1O | / | 0%[39.9 µM] | / | / | / | /
Cc1ccc(C)n1-c1cccc(S(=O)(=O)N2CCOCC2)c1 | 3% | -1% | 26µM* | -11% | 15% | -6%
CCOC(=O)CSc1nc2ccc(NC(=O)c3ccc(C)cc3)cc2s1 | 5.4µM* | / | / | / | / | /
CCOc1ccc(-c2cc(C(=O)N/N=C/c3cccnc3)c3ccccc3n2)cc1 | 0.38µM* | / | 16% | -9% | / | ?
COc1cc(/C=C/c2ccc(O)cc2)cc(OC)c1 | 13µM* | / | / | ? | / | 3.2µM*
O=C(O)c1ccc(/C=N/Nc2ncc(Cl)cc2Cl)cc1 | ? | / | 8% | 16% | / | 26%
CCOc1ccc(NC(=O)Nc2ccc(Cc3ccncc3)cc2)cc1 | 0% | / | -1% | 1% | / | 1%
CCS(=O)(=O)N1CCCC(c2nc(-c3cccc(OC)c3)no2)C1 (stereo not given) | ? | 3% | 15µM* | 29% | ? | ?
CCn1c(CN2CCN(c3cccc(Cl)c3)CC2)nc2c1c(=O)[nH]c(=O)n2C | 2% | / | / | / | -5% | /
NC(=O)c1ccsc1NC(=O)COC(=O)/C=C/c1ccccc1 | 11µM* | / | -17% | 7% | / | 0%
Cc1cccc(CC(=O)NCc2nc3cccnc3n2Cc2ccc(F)cc2)c1 | -4% | / | / | / | / | /
CC(=O)O/N=C/c1c(N2CCOCC2)n(C)c2ccccc12 | 14% | -7% | -10% | -9% | -62% | -5%
Clc1ccc(-c2nc3c4cnn(-c5ccccc5Br)c4ncn3n2)c(Cl)c1 | -17% | / | / | / | -2% | /
CCCC(=O)Nc1cccc(NC(=O)c2ccc3c(c2)OCCO3)c1 | 9.5µM* | -19% | ? | 23% | 13µM* | 19%
CCCS(=O)(=O)c1cnc(C2COc3ccccc3O2)nc1N (stereo not given) | 0.12µM* | / | ? | -23% | / | -32%
COc1ccc(C2=NN(C(=O)CN3CCOCC3)C(c3nc4ccccc4[nH]3)C2)cc1 (stereo not given) | 15µM* | -2% | ? | 11% | ? | ?
CCn1c(-c2ccc(F)cc2)cnc1SCC(=O)N1CCCCC1C (stereo not given) | 11µM* | -4% | 6.5µM* | ? | 1% | ?
Cc1cc(C(=O)CCl)c(C)n1-c1cccc(S(=O)(=O)N2CCOCC2)c1 | 6% | 0% | 16% | -2% | -44% | -1%
O=C1CC2(CCCC2)CC(=O)N1CCCCNCC1COc2ccccc2O1 (stereo not given) | / | / | / | / | 6% | /
COc1ccc(Br)cc1C(=O)Nc1ccc(O)cc1 | ? | 5% | 15% | 7% | 28µM* | 2%
O=C1CC(c2cccs2)Sc2nc3ccccc3n21 (stereo not given) | 3.4µM* | -15% | ? | -3% | ? | 0%
